According to the supplement of paper PMC6555819:

How the values were obtained:
Assay in all cases: PBM binding z-score (relative to random genomic background probes); higher = stronger binding; sequences stand for … in GC…GCGATTGACAGCGTAGAATGAAGG
[1] = tested on: RARb homodimer (NR concentration 270 nM)
In short: (§1)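 Custom Agilent 4×180K protein-binding microarrays carried double-stranded probes, each with a 34-nt variable region. These regions held direct-repeat seeds, single-nucleotide variants, half-site ablations and random human genomic background sequences. Ligand-free nuclear receptor dimers were incubated on the arrays for 1 h, antibodies against each partner (one per run) detected binding, and scanned fluorescence was regression-normalized. Binding z-scores take the random background probes as reference.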

[2] = tested on: RARg:RXRa (NR concentration 270 nM, RXRa partner concentration 90 nM)
In short: as §1

[3] = tested on: RARg homodimer (NR concentration 270 nM)
In short: as §1

[4] = tested on: RXRa DBDmut IVT, anti-RXR (DBD mutation: RXRa K156A/R161A, NR concentration 90 nM)
In short: as §1

[5] = tested on: RXRa homodimer (NR concentration 180 nM)
In short: as §1

[6] = tested on: THRa:RXRa (NR concentration 90 nM, RXRa partner concentration 90 nM)
In short: as §1

[7] = tested on: THRa homodimer (NR concentration 90 nM)
In short: as §1

[8] = tested on: VDR homodimer (NR concentration 270 nM)
In short: as §1

Row | Sequence | PBM binding z-score [1] | PBM binding z-score [2] | PBM binding z-score [3] | PBM binding z-score [4] | PBM binding z-score [5] | PBM binding z-score [6] | PBM binding z-score [7] | PBM binding z-score [8]
1 | AGAATGAGGTTACCAAAGATCAGGGAGACGCTTG | 0.689 | 2.21 | 1.8 | 1.28 | 2.77 | 2.86 | 0.711 | 0.443
2 | GCTATTAGTTGAGAGGGCAACCGAATGATTCTCG | 1.14 | 0.913 | 1.01 | 0.884 | 0.882 | 0.555 | -0.117 | 0.435
3 | ACTCGGAGGACAAAGGTCAGACCTACGCCAGTGA | 4.02 | 6.08 | 5.29 | 1.23 | 5.81 | 3.5 | 0.604 | 1.81
4 | TCTTGTAGATCAACATGAGGTTAAGAAAGATCGA | 0.695 | 1.12 | 0.455 | 0.475 | 1.27 | 2.18 | 0.657 | 0.413
5 | CAAACTAGGTCACCGGAAGGTCGAAGTCCGCATG | 4.74 | 6.69 | 6 | 1.66 | 4.65 | 4.04 | 2.22 | 1.97
6 | AGAATGAGGTTACCAAGGATCAGGGAAACGCTTG | 1.02 | 1.94 | 1.65 | 0.704 | 2.62 | 2.94 | 1.1 | 0.508
7 | CTCGAAAGGCCGTGCTCAGGTGAGTATACCAAAC | 0.384 | 0.136 | 0.46 | 0.0515 | -0.297 | 1.61 | 0.381 | -0.249
8 | TCGAGTAGGTTACCAATGGGGCGTTCAGCTTTCT | 0.227 | 0.184 | 0.225 | 0.454 | 0.239 | -0.0946 | -0.39 | -0.531
9 | TCATATAGTTAAACAGGTGAAAGTCCGTAAGTTA | 0.84 | 0.464 | 0.347 | 1.57 | 1.04 | 0.679 | 0.485 | 0.667
10 | CCTTACGGGTCAAGGTTATAACACGGGTGGTACG | 3.35 | 5.02 | 4.89 | 1.1 | 5.42 | 3.06 | 0.539 | 1.41
11 | TCGAGTAGGTTAGTCGGCGCATTCAGCCAACATA | -0.408 | -0.412 | -0.662 | -0.0124 | -0.244 | -0.542 | -0.648 | -0.26
12 | ATCTCTAGGTAAAGATAGTTCGGTGAATGCAAAT | -0.015 | 0.125 | 0.491 | 0.0249 | -0.171 | 0.322 | 0.197 | 0.151
13 | CGAACGAGGGCATGAGTTGAAAGCAAATGCCGAT | 0.836 | 1.52 | 1.57 | 2.22 | 1.19 | 1.37 | -0.313 | 1.57
14 | CCGGCTGGGGCAAAGGTTACCATACTCAGTACGA | 2.25 | 3.68 | 1.69 | -0.158 | 3.6 | 1.77 | -0.377 | -0.169
15 | ATCTGTAGGTAAGACTCAGTTCAGTGAAGAACGC | 0.419 | 0.15 | -0.0533 | 0.0968 | 0.114 | 0.687 | 0.0437 | 0.939
16 | GATACAGGGTCACCTAGAGGCCAGAGTATGGAAA | 3.89 | 7.38 | 5.66 | 2.02 | 6.04 | 3.91 | 1.32 | 1.97
17 | TTACCAAGGTGAGCTAAGGTCGTTGATCCAACTC | 1.72 | 1.56 | 1.15 | -0.158 | 1.65 | 4.71 | 2.41 | 1.29
18 | GGAACGAGGGCATGCGAGTTGATAGCATGGCGAT | 0.608 | 1.21 | 1.6 | 2.03 | 0.847 | 2.7 | -0.777 | 1.97
19 | CAAACTAGGTCACAGCGGTCAAAGTCCGTGCGTA | 4.53 | 5.19 | 5.77 | 1.84 | 3.87 | 3.66 | 1.74 | 2.57
20 | CGTCCAAGGTCATCGGAGGTCAGTGAAGACAGAT | 5.43 | 7.31 | 7.72 | 4.24 | 6.83 | 5.45 | 3.48 | 5.07
21 | GCTTTTAGTTGAAAGGGCAACCGAATGATTCTCG | 1.78 | 1.2 | 1.29 | 0.971 | 1.06 | 0.54 | -0.708 | -0.32
22 | ATATGTACGTTAGCTGGGGTCATTCAGACTAGGC | 3.2 | 3.67 | 2.5 | 2.23 | 5.37 | 4.01 | 3.2 | 5.16
23 | TCTGCGAGGTCAACGATGGTCAGCTAATCTGCTA | 4.5 | 6.57 | 7.19 | 3.91 | 7.18 | 4.26 | 2.92 | 3.6
24 | TCTTGTAGATCAAAGGTTAAGAGAGCCGAAGCCT | 1.45 | 1.84 | 0.766 | 0.28 | 3.32 | 1.18 | -0.582 | -0.415
25 | AGTCAAAGCTCATCTAGGTAACGTAAGATATGCT | -0.617 | 0.0208 | 0.207 | -0.43 | 0.198 | 0.467 | -0.333 | -0.256
26 | CCTATTAGTTGACCATAAGGGCTACCGAAGCTCG | 1.04 | 0.591 | 0.633 | 0.659 | 0.214 | 0.318 | 0.305 | 0.787
27 | GATACAGGGTCAGCTAGAGGCCAGAGAATGGAAA | 3.39 | 6.83 | 5.12 | 1.73 | 4.78 | 3.35 | 0.483 | 0.71
28 | GGAACGAGGGCAAGTTGATAGGAGAGTTTGATGG | 1.61 | 1.72 | 2.08 | 2.4 | 0.681 | 1.27 | 0.249 | 2.23
